Results filed as inconclusive are left out. The source made the active and inactive calls. Unless noted, no cut-off is given here; in the data, nearly all actives have AC50 up to about 26 µM.
Key:
[1] = growth inhibition of DIPG glioma cells, dose response, cell-based, SU-DIPG-XVII, MIPE5.0, CellTiter-Glo, qHTS (AID 1347060); settings: SU-DIPG-XVII viability, CellTiter-Glo ATP luminescence;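 for AC50: cells exposed to compound for 48 hours before viability readout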
[2] = growth inhibition of DIPG glioma cells, dose response, cell-based, SU-DIPG-XIII, MIPE5.0, CellTiter-Glo, qHTS (AID 1347064; cut-off not given, nearly all actives have AC50 up to about 23 µM;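 for AC50: cells exposed to compound for 48 hours before the viability read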); settings: SU-DIPG-XIII viability, CellTiter-Glo ATP luminescence
[3] = viability loss in pontine glioma line – cell-based, SU-DIPG-XXV, MIPE5.0, CellTiter-Glo, qHTS, dose response (AID 1347065); settings: CellTiter-Glo ATP luminescence;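 note: cells exposed to compound for 48 hours before ATP readout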
[4] = JHH-DIPG-1 glioma cell viability, MIPE5.0 library, CellTiter-Glo luminescence, qHTS (AID 1347067); settings: JHH-DIPG-1 glioma viability, CellTiter-Glo ATP luminescence;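 note: cells exposed to compound for 48 hours before readout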
[5] = SU-DIPG-VI glioma cell viability, MIPE4.0 library, CellTiter-Glo luminescence, qHTS (AID 1347066; cut-off not given, nearly all actives have AC50 up to about 30 µM;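 note: cells exposed to compound for 48 hours before readout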); settings: CellTiter-Glo ATP luminescence
[6] = SU-DIPG-XXV glioma cell viability, MIPE5.0 library, qHTS (AID 1347068; cut-off not given, nearly all actives have IC50 up to about 30 µM;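 for IC50: cells exposed to compound for 48 hours before viability readout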)
[7] = sensitizers of A549 cells to miR-34 induction, primary screen, imaging, A549 dox-inducible miR-34, nuclei and caspase counts (AID 1347080;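 active = compounds whose cell count with miR-34 switched on is under 0.7 times the count with it off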); settings: A549 miR-34 inducible, Hoechst nuclei count, 48 h
[8] = modifiers of HSF1 nuclear foci, imaging, Selleck Cancer Library (AID 1347162; in the data active = plate-normalised HSF1 focus index below about 0.46); settings: human cells, at 10 µM; SSMD: measured here: HSF1 foci SSMD mean; cell count: measured here: cell number; plate-normalised HSF1 focus index: stronger effect = lower value
[9] = survival rescue of mitochondrial mutant cells in low glucose, primary screen, MELAS cybrids, Rieske KO mouse fibroblasts, CellTiter-Glo (AID 1508586;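 active = mean z-score across replicates of 1.96 or higher in either the MELAS or the Rieske mutant cell line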;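 note: z relative to plate mean and SD of compound and empty wells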)
[10] = ovarian cancer cell viability with rucaparib, profiling panel, oncology-focused library, rucaparib conditional (AID 1508598;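 active = normalized viability below 100% at a tested concentration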); settings: patient-derived ovarian cancer cells, CellTiter-Glo viability, 144 h, stronger effect = lower value

O=C(/C=C\n1cnc(-c2cc(C(F)(F)F)cc(C(F)(F)F)c2)n1)NNc1ccccn1
active: AC50 [1] 2.95 µM | AC50 [2] 0.295 µM | AC50 [3] 5.25 µM | AC50 [4] 13.2 µM

COc1cccc2c1c(O)c(C(=O)N(C)c1ccc(C(F)(F)F)cc1)c(=O)n2C
inactive: outcome [1] | outcome [2] | outcome [3] | outcome [4]

CCCCOc1nc(N)c2c(n1)N(Cc1cccc(CN3CCCC3)c1)CC(=O)N2
inactive: outcome [1] | outcome [2] | outcome [3]

CC[C@@H](C)Nc1cc(C(=O)NC2CC3CCC(C2)N3c2ccc(C(=O)C3CC3)cn2)c(C)cc1C(N)=O (stereo partly specified)
active: AC50 [1] 0.148 µM | AC50 [2] 0.209 µM | AC50 [3] 0.186 µM | AC50 [4] 0.209 µM

CN1C/C=C/CCOc2cccc(c2)-c2ccnc(n2)Nc2cccc(c2)C1
active: AC50 [1] 0.0833 µM | AC50 [2] 0.132 µM | AC50 [3] 0.0934 µM | AC50 [4] 0.166 µM

CN1CCN(c2cccc(Nc3nc4c(-c5ccc(S(C)(=O)=O)cc5)cccn4n3)c2)CC1
5770: cell count ([7]; measured here: total cells with miR-34 induction, stronger effect = lower value)
0.496: fold change ([7]; measured here: relative caspase fold change +Dox/-Dox)
active: AC50 [1] 16.6 µM | AC50 [2] 16.6 µM | AC50 [3] 11.8 µM | AC50 [5] 23.5 µM | AC50 [4] 20.9 µM | IC50 [6] 11.8 µM | viability ([10]; at 0.000305 µM, OCI-P5x cells, without rucaparib) 90.7% | viability ([10]; at 0.00122 µM, OCI-P5x cells, without rucaparib) 96.6% | viability ([10]; at 0.0781 µM, OCI-P5x cells, without rucaparib) 99.2% | viability ([10]; at 5 µM, OCI-P5x cells, with rucaparib 20 µM, 100% = cells with rucaparib alone) 45% | viability ([10]; at 5 µM, OCI-P5x cells, without rucaparib) 77.6%
-2.58: SSMD [8]
inactive: fold change ([7]; stronger effect = lower value, cell number ratio, induced over uninduced) 0.892 | plate-normalised HSF1 focus index [8] 0.914 | z-score ([9]; MELAS cybrid survival, CellTiter-Glo 48 h, stronger effect = higher value) -0.221 | viability ([10]; at 0.000305 µM, OCI-C5x cells, with rucaparib 10 µM, 100% = cells with rucaparib alone) 113% | viability ([10]; at 0.000305 µM, OCI-C5x cells, without rucaparib) 104% | viability ([10]; at 0.000305 µM, OCI-P5x cells, with rucaparib 20 µM, 100% = cells with rucaparib alone) 101% | viability ([10]; at 0.00122 µM, OCI-C5x cells, with rucaparib 10 µM, 100% = cells with rucaparib alone) 115% | viability ([10]; at 0.00122 µM, OCI-C5x cells, without rucaparib) 112% | viability ([10]; at 0.00122 µM, OCI-P5x cells, with rucaparib 20 µM, 100% = cells with rucaparib alone) 109% | viability ([10]; at 0.00488 µM, OCI-C5x cells, with rucaparib 10 µM, 100% = cells with rucaparib alone) 114% | viability ([10]; at 0.00488 µM, OCI-C5x cells, without rucaparib) 123% | viability ([10]; at 0.00488 µM, OCI-P5x cells, with rucaparib 20 µM, 100% = cells with rucaparib alone) 107% | viability ([10]; at 0.00488 µM, OCI-P5x cells, without rucaparib) 104% | viability ([10]; at 0.0195 µM, OCI-C5x cells, with rucaparib 10 µM, 100% = cells with rucaparib alone) 115% | viability ([10]; at 0.0195 µM, OCI-C5x cells, without rucaparib) 125% | viability ([10]; at 0.0195 µM, OCI-P5x cells, with rucaparib 20 µM, 100% = cells with rucaparib alone) 117% | viability ([10]; at 0.0195 µM, OCI-P5x cells, without rucaparib) 107% | viability ([10]; at 0.0781 µM, OCI-C5x cells, with rucaparib 10 µM, 100% = cells with rucaparib alone) 114% | viability ([10]; at 0.0781 µM, OCI-C5x cells, without rucaparib) 129% | viability ([10]; at 0.0781 µM, OCI-P5x cells, with rucaparib 20 µM, 100% = cells with rucaparib alone) 112% | viability ([10]; at 0.313 µM, OCI-C5x cells, with rucaparib 10 µM, 100% = cells with rucaparib alone) 113% | viability ([10]; at 0.313 µM, OCI-C5x cells, without rucaparib) 128% | viability ([10]; at 0.313 µM, OCI-P5x cells, with rucaparib 20 µM, 100% = cells with rucaparib alone) 115% | viability ([10]; at 0.313 µM, OCI-P5x cells, without rucaparib) 111% | viability ([10]; at 1.25 µM, OCI-C5x cells, with rucaparib 10 µM, 100% = cells with rucaparib alone) 115% | viability ([10]; at 1.25 µM, OCI-C5x cells, without rucaparib) 138% | viability ([10]; at 1.25 µM, OCI-P5x cells, with rucaparib 20 µM, 100% = cells with rucaparib alone) 112% | viability ([10]; at 1.25 µM, OCI-P5x cells, without rucaparib) 111% | viability ([10]; at 5 µM, OCI-C5x cells, with rucaparib 10 µM, 100% = cells with rucaparib alone) 110% | viability ([10]; at 5 µM, OCI-C5x cells, without rucaparib) 206%
6470: cell count ([7]; measured here: total cells without miR-34 induction)
0.00545: z-score ([9]; Rieske KO mouse fibroblast survival, CellTiter-Glo 72 h)
6270: cell count [8]

COc1cc2c3c(n(CCCNCCO)c(=O)c2cc1OC)-c1cc2c(cc1C3=O)OCO2
active: AC50 [1] 0.105 µM | AC50 [2] 2.95 µM | AC50 [3] 4.68 µM | AC50 [4] 2.63 µM | IC50 [6] 9.34 µM

CN[C@@H](C)C(=O)N[C@H](C(=O)N1CCC[C@H]1C(=O)Nc1sc(-c2ncco2)nc1-c1ccccc1)C1CCCCC1
inactive: outcome [1] | outcome [2] | outcome [3] | outcome [4] | outcome [6]

Nc1cc(C(F)(F)F)c(-c2nc(N3CCOCC3)nc(N3CCOCC3)n2)cn1
active: AC50 [1] 2.35 µM | AC50 [2] 3.72 µM | AC50 [3] 0.742 µM | AC50 [4] 2.35 µM | IC50 [6] 1.86 µM

CS(=O)(=O)N1CCC(NC(=O)c2[nH]ncc2NC(=O)c2c(Cl)cccc2Cl)CC1
active: AC50 [1] 3.32 µM | AC50 [2] 4.17 µM | AC50 [3] 4.17 µM | AC50 [4] 4.17 µM | IC50 [6] 4.68 µM

C=CC(=O)Nc1cccc(Oc2nc(Nc3ccc(N4CCN(C)CC4)cc3)nc3ccsc23)c1
active: AC50 [1] 8.33 µM | AC50 [2] 13.2 µM | AC50 [3] 9.34 µM | AC50 [4] 10.5 µM | IC50 [6] 0.59 µM

CC(=O)c1cnc2ccc(-c3cc(Cl)c(O)c(Cl)c3)nc2c1NC1CCC(CN(C)C)CC1 (stereo unspecified)
active: AC50 [1] 0.191 µM | AC50 [2] 0.171 µM | AC50 [3] 0.121 µM | AC50 [4] 0.303 µM | IC50 [6] 0.191 µM

C[C@@H]1N=C(N)NC(N(C)C)=N1
inactive: outcome [1] | outcome [2] | outcome [3] | outcome [4] | outcome [6]

C=CC(=O)N1CCC(Oc2cc3c(Nc4ccc(Cl)c(Cl)c4F)ncnc3cc2OC)CC1
active: AC50 [1] 6.61 µM | AC50 [2] 5.25 µM | AC50 [3] 3.32 µM | AC50 [4] 5.25 µM | IC50 [6] 16.6 µM

From PubChem BioAssay
